Shown are actives, neighbours in structure and some others; about 3.5% of the full set was active somewhere.
PG9 Ab binder: binders of HIV-1 gp120 antibody PG9, primary screen, biochemical, TR-FRET; HIV-1 gp120 / PG9 antibody interaction; TR-FRET gp120-PG9 antibody binding; inhibition, % at 6.7 µM; 360,000 compounds, 0.43% hits; in the data active = inhibition above about 8.5%
MBD2 inh: inhibitors of MBD2 binding to methylated DNA, primary screen, biochemical, TR-FRET, DNA-binding domain, human; inhibition, % at 4.4 µM; 370,000 compounds, 0.31% hits; Methyl-CpG-binding domain protein 2 (Homo sapiens), Q9UBB5; MBD2 binding to methylated oligonucleotide; in the data active = inhibition above about 13%
UHRF1 MBD2 ctr: UHRF1 methylated DNA binding inhibitors, primary screen, counter-screen for MBD2 inhibitor project, biochemical, TR-FRET, human UHRF1, single concentration; E3 ubiquitin-protein ligase UHRF1 (Homo sapiens), Q96T88; UHRF1 binding to methylated oligo; inhibition, % at 4.4 µM; 370,000 compounds, 0.75% hits;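 note: UHRF1 SRA domain binding a hemimethylated CpG hairpin DNA probe; 0% = median of test compound wells and 100% = reference inhibitor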
Target sequence (Q96T88 whole entry, looked up, the tested form may be a part): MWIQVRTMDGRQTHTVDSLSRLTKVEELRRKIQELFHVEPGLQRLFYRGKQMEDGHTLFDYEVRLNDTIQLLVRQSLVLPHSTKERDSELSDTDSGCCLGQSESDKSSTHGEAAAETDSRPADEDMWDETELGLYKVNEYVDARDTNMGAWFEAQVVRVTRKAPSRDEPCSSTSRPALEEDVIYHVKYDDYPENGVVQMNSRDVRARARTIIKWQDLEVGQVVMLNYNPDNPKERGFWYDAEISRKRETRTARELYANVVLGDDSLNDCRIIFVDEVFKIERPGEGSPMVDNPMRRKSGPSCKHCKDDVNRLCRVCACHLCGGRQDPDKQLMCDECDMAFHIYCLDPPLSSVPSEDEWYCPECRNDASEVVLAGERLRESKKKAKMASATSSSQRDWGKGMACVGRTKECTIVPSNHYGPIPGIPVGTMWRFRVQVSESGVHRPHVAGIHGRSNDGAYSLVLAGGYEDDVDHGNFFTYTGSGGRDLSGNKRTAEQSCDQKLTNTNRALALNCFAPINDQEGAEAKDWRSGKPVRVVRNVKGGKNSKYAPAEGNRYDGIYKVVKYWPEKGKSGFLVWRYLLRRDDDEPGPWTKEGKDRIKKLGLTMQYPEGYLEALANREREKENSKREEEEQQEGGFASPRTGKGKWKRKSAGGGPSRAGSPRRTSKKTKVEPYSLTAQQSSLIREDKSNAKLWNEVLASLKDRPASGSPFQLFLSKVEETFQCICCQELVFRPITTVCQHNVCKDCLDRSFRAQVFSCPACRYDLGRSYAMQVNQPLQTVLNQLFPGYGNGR
LEDGF integ inh: blockers of LEDGF/p75-dependent integrase strand transfer – biochemical, TR-FRET, high throughput, primary screen | inhibition, % at 3.7 µM | TR-FRET IN-LEDGF/p75 DNA integration, Eu/Cy5 | 370,000 compounds, 0.64% hits;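 active = inhibition above the screen-wide mean plus 3 SD, cut at about 13% in these data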;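 note: signal is the Cy5 over europium emission ratio at 671 and 618 nm; 0% = plate median of compound wells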
DNMT1 block: human DNMT1 methyltransferase inhibitors, primary screen, biochemical, molecular beacon, fluorescence, HinP1I cleavage, uHTS; DNA (cytosine-5)-methyltransferase 1 (Homo sapiens), P26358; inhibition (reported as % activation of signal), % at 10 µM; 360,000 compounds, 0.83% hits; AID 588458, 2011; in the data active = inhibition above about 50%
rCAG RNA binder: binders of r(CAG) RNA repeats, primary screen, biochemical, fluorescence; r(CAG) RNA repeat, TO-PRO-1 dye displacement fluorescence; inhibition, % at 3 µM; 370,000 compounds, 1.3% hits; AID 651821, 2012;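 active = inhibition above the plate cutoff, the mean of all test compounds on that plate plus 3 SD, cut at about 35% in these data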;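 note: 0% = DMSO alone and 100% = 100 µM mitoxantrone as full dye displacement; higher means more dye released from RNA so lower well fluorescence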
UHRF1 DNA bind: UHRF1 methylated DNA binding inhibitors, counter-screen for MBD2 inhibitor project, biochemical, TR-FRET, human UHRF1; UHRF1 binding to methylated oligonucleotide; shares compounds with MBD2 inh; 1,000 compounds, 25% hits; inhibition, % at 4.4 µM;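 note: UHRF1 SRA domain binding a labeled hemimethylated CpG hairpin DNA; 0% = vehicle only and 100% = reference inhibitor with vehicle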
MBD2 confirm: inhibitors of MBD2 binding to methylated DNA, confirmation, biochemical, TR-FRET, DNA-binding domain, human. TR-FRET MBD2-DBD binding to methylated oligonucleotide. inhibition, % at 4.4 µM. shares compounds with MBD2 inh. 1,000 compounds, 26% hits; in the data active = inhibition above about 14%
Numbers without * were called inactive; x = no result given. Cut-off read from the data, not from the text of the source, unless noted: active = inhibition above about 21%; inactive = the rest.

SMILES | PG9 Ab binder | MBD2 inh | UHRF1 MBD2 ctr | LEDGF integ inh | DNMT1 block | rCAG RNA binder | UHRF1 DNA bind | MBD2 confirm
CCCCNC(=O)Cn1c(-c2ccc(OC)cc2)noc1=O | 0 | 14* | 13 | -4 | 4 | -2 | -1 | 2
Cc1ccc(CC(=O)Nc2nc3c(s2)CCCC3)cc1 | 0 | 13* | 11 | -1 | 0 | 10 | 5 | 3
CC(=O)c1ccc(S(=O)(=O)N(C)CC(=O)NCc2ccco2)cc1 | 0 | 0 | 1 | -2 | 0 | 5 | x | x
CNC12CCc3cc(OC)c(OC)c(c31)-c1cc3c(cc1C2)OCO3 (configuration not stated) | -4 | 23* | 30* | 12 | x | 0 | 11 | 9
Cc1ccc(NC(=O)CSc2nc3[nH]c(=O)cc(O)c3s2)c(Br)c1 | -2 | 64* | -1 | 7 | 7 | 27 | 6 | 2
COC(=O)[C@@]12CCCCC3=C1N(CCC3)C(=O)[C@H]2CC(=O)NCc1ccc(C)o1 | x | 6 | 0 | 0 | x | 2 | x | x
CCOc1ccc(N=Nc2c(C)noc2C)cc1 | 0 | 18* | 26* | 3 | 3 | -2 | 12 | 2
CC(C)CCNC(=O)CCCn1c(=O)[nH]c2ccc(Br)cc2c1=O | 0 | 3 | 2 | -4 | 4 | -4 | x | x
CCOC(=O)Cn1cc(CN2CCS(=O)(=O)N(Cc3ccccc3)C(C(=O)OC)C2)nn1 (configuration not stated) | x | 14* | 16 | -3 | x | 1 | 9 | 4
COc1ccc(F)cc1-c1cc(C(C)=O)c2n(c1=O)CCC2 | x | 1 | 1 | -2 | x | 3 | x | x
N#Cc1cccc(NC(=O)c2cc(C3CCCCN3C(=O)c3ccc4c(c3)CCO4)on2)c1 (configuration not stated) | 1 | 53* | 12 | -1 | -2 | 2 | 4 | 3
C=CCN1[C@H](C#N)[C@@H](c2ccc(C#Cc3cccc(OC)c3)cc2)[C@H]1CO | x | 15* | 17 | -2 | x | 10 | 5 | 8
CCOC(=O)NC1(NC(C)C)Oc2ccccc2O1 | -1 | 0 | 3 | 11 | -2 | 1 | x | x
CCSc1nc(C)nc2sc(C)c(C)c12 | -2 | 29* | -1 | -1 | 24 | 1 | 8 | 2
COc1ccc2c(c1)c(/C=N/Nc1ccc(C(=O)O)cc1)c(C)n2C | -7 | 15* | 0 | 7 | -1 | 7 | 7 | 2
c1ccc(C[n+]2c(-c3ccccc3)csc2Nc2ccccc2)cc1 | 1 | 0 | -3 | 1 | 4 | -2 | x | x
CNS(=O)(=O)c1cccc(C(=O)OCC(=O)N2CCN(C(=O)c3ccco3)CC2)c1 | 1 | 1 | -2 | -2 | 0 | 0 | x | x
COc1cccc2sc3ccc(NCCC4CCCN4C)cc3c(=O)c12 (configuration not stated) | -12 | -6 | -17 | -2 | 0 | 4 | x | x
O=C(CSc1nc2[nH]c(=O)cc(O)c2s1)Nc1nncs1 | -1 | 23* | 2 | -3 | 1 | 0 | 8 | 3
COc1cccc(-c2cc(NC(C)=O)c3ncc(-c4ccc(OC)c(OC)c4)n3c2)c1 | -3 | 2 | -2 | -5 | -16 | 12 | x | x

Assay outcomes from PubChem.
